From PubChem BioAssay (Tox21)
Calls of active or inactive are those of the source. Unless noted, calls come from the whole dose curve; as a rule, active = well fitted curve in the direction sought with a large enough effect in the repeat runs; inconclusive = weak or mixed curves; inactive = no such curve, though single readings can be large; an effect the other way counts as inactive or inconclusive.

Tests used:
[1] = qHTS assay for small molecule agonists of the p53 signaling pathway - cell viability (AID 651633; calls by dose curve; note: nearly all actives have a fitted effect of over 30% in size; note: potency is the fitted concentration of half-maximal effect)
Method in brief: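 Viability counter-read: CellTiter-Glo luminescence (30 min, room temperature) in the same p53RE-bla plates. These plates had been exposed to compounds for 16 h at 37 C.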

[2] = qHTS assay for small molecules that induce genotoxicity in human embryonic kidney cells expressing luciferase-tagged ATAD5 - cell viability (AID 651634; calls by dose curve; note: nearly all actives have a fitted effect of over 25% in size)
Method in brief: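 After 15.5 hr incubation with compound at 37C, 5% CO2, HEK293T ATAD5-luciferase cells received CellTiter-Fluor reagent; fluorescence intensity was quantified following 30 min at 37C.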

[3] = qHTS assay for small molecule disruptors of the mitochondrial membrane potential - cell viability (AID 720634; calls by dose curve; note: nearly all actives have a fitted effect of over 20% in size; note: potency is the fitted concentration of half-maximal effect)
Method in brief: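 ATP-based luminescent viability readout (CellTiter-Glo, 30 min, room temperature) in HepG2 cells multiplexed with the m-MPI membrane potential dye; compound exposure lasted 1 hr at 37 C.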

[4] = qHTS assay for small molecule disruptors of the mitochondrial membrane potential (AID 720635); note: potency is the fitted concentration of half-maximal effect
Method in brief: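 Mitochondrial membrane potential tracked with Mito-MPS dye, red aggregates (ex 540/em 590 nm) against green monomers (ex 490/em 535 nm). Compound treatment 1 hr at 37C, dye 30 min in HepG2.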

[5] = qHTS assay to test for compound auto fluorescence at 590 nm (red) in HepG2 cells (AID 720674)
Method in brief: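 We screened compounds on adherent HepG2 cells, incubating them for an hour at 37 C in 5% CO2 before reading emission at 590 nm under 540 nm excitation; values reflect equivalence to Rose Bengal sodium fluorescence.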

[6] = qHTS assay to test for compound auto fluorescence at 535 nm (green) in HepG2 cells (AID 720675)
[7] = qHTS assay to test for compound auto fluorescence at 460 nm (blue) in HEK293 cells (AID 720678)
Method in brief: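 HEK293 cells (2,000 per well, medium with 10% dialyzed FBS) attached for 4-5 hr at 37C, then received compound and stood overnight at 37C, 5% CO2. Blue fluorescence was read at Ex/Em 405/460 nm and expressed relative to triamterene.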

[8] = qHTS assay to test for compound auto fluorescence at 590 nm (red) in HEK293 cells (AID 720679)
Method in brief: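 HEK293 cells (2,000/well, medium with 10% dialyzed FBS) attached for 4-5 hr at 37C, received 23 nL compound and were incubated overnight at 37C, 5% CO2. Red fluorescence was then read at 540/590nm Ex/Em, referenced to Rose Bengal sodium.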

[9] = qHTS assay to test for compound auto fluorescence at 535 nm (green) in HEK293 cells (AID 720680)
[10] = qHTS assay to test for compound auto fluorescence at 460 nm (blue) in HEK293 cell free culture (AID 720681)
Method in brief: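 Blue fluorescence (Ex 405/Em 460 nm, triamterene-equivalent) was read immediately after pin transfer of compound or DMSO into medium (DMEM, 10% FBS) without cells.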

[11] = qHTS assay to test for compound auto fluorescence at 535 nm (green) in HEK293 cell free culture (AID 720682)
Method in brief: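 Read-out: 485/535 nm fluorescence intensity, calibrated against fluorescein. Medium only (DMEM + 10% FBS, no cells); test compound or DMSO vehicle added by pintool before plate reading.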

[12] = qHTS assay to test for compound auto fluorescence at 590 nm (red) in HEK293 cell free culture (AID 720683)
Method in brief: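 Red-channel autofluorescence of compounds in culture medium (DMEM, 10% FBS), no cells, measured at 540/590 nm. Rose Bengal sodium is the reference fluorophore for equivalence.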

[13] = qHTS assay to test for compound auto fluorescence at 590 nm (red) in HepG2 cell free culture (AID 720684)
Method in brief: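 Cell-free; medium MEM + 10% FBS; compound or DMSO added by pintool; read Ex 540/Em 590 nm; Rose Bengal sodium as red reference fluorophore.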

[14] = qHTS assay to test for compound auto fluorescence at 460 nm (blue) in HepG2 cell free culture (AID 720685)
Method in brief: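 Cell-free plates of MEM plus 10% FBS received 23 nL compound or DMSO vehicle; blue-channel (405/460 nm) intensity scored against triamterene as reference fluorophore.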

[15] = qHTS assay to test for compound auto fluorescence at 535 nm (green) in HepG2 cell free culture (AID 720686)
[16] = qHTS assay to test for compound auto fluorescence at 460 nm (blue) in HepG2 cells (AID 720687)
Method in brief: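 Blue-channel autofluorescence (Ex/Em 405/460 nm, triamterene-equivalent) was measured after 1 hr compound exposure at 37 C, 5% CO2. Cells were HepG2, plated overnight at 37 C in MEM plus 10% FBS.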

[17] = target: Glucocorticoid receptor (Homo sapiens) (UniProt P04150); experiment: qHTS assay to identify small molecule agonists of the glucocorticoid receptor (GR) signaling pathway (AID 720691; active = well fitted activation curve with a large enough effect in the signal ratio in the repeat runs, not every such curve was filed as active; inconclusive = weak or mixed curves, or effect the other way; inactive = no such curve, though single readings can be large or run the other way; the % refers to the signal ratio; note: potency is the fitted concentration of half-maximal effect)
Chain of Glucocorticoid receptor (Homo sapiens) (P04150 whole entry, looked up): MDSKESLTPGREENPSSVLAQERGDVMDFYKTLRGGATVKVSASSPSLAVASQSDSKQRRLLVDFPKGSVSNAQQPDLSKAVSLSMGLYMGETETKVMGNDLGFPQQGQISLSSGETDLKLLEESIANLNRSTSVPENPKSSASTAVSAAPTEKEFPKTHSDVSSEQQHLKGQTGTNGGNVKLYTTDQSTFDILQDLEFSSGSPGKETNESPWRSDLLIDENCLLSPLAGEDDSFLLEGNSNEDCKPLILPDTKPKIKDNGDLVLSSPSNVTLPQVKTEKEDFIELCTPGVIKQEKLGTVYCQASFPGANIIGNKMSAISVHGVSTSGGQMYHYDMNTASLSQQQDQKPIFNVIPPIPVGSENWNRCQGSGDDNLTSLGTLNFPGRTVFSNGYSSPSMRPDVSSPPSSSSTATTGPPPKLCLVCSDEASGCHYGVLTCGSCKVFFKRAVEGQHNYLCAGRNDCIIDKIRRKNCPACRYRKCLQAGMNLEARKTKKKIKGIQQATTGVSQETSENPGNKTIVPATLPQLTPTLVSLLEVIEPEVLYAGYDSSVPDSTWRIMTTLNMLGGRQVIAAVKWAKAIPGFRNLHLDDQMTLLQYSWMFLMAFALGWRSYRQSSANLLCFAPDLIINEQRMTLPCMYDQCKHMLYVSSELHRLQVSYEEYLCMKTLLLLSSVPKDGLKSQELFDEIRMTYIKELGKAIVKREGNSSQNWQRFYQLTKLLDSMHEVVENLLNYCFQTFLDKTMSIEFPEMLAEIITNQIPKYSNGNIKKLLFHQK
Method in brief: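 Cells: GR-bla HeLa, endogenous GR with stably integrated GRE-beta-lactamase reporter. Treatment 18 h, 37 C, compounds delivered in DMSO. Detection via LiveBLAzer B/G FRET substrate, 2 h RT, fluorescence intensity.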

[18] = qHTS assay for small molecules that induce genotoxicity in human embryonic kidney cells expressing luciferase-tagged ATAD5 (AID 651632); note: nearly all actives have a fitted effect of over 15% in size; note: potency is the fitted concentration of half-maximal effect
Method in brief: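 Quantitative HTS in HEK293T expressing luciferase-tagged ATAD5, whose levels rise upon DNA damage. Exposure ran 16 hr at 37C and 5% CO2, with luminescence read 30 min after Amplite addition at room temperature.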

[19] = target: Glucocorticoid receptor (Homo sapiens) (UniProt P04150); experiment: qHTS assay to identify small molecule antagonists of the glucocorticoid receptor (GR) signaling pathway (AID 720692; active = well fitted inhibition curve with a large enough effect in the signal ratio in the repeat runs, not every such curve was filed as active; inconclusive = weak or mixed curves, or effect the other way; inactive = no such curve, though single readings can be large or run the other way; the % refers to the signal ratio)
Method in brief: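 Quantitative HTS in antagonist format: HeLa cells expressing endogenous GR and a stably integrated GRE-bla reporter, stimulated with 5 nM dexamethasone (final) alongside test compounds for 18 h.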
% is set by controls: 0 for no effect and ±100 for the full control effect.

CC(=O)OCC(=O)NCCCOc1cccc(CN2CCCCC2)c1
inactive: Potency [1] | Potency [2] | Potency [3] | Potency [4] | outcome [5] | outcome [6] | Potency [7] | outcome [8] | outcome [9] | Potency [10] | outcome [11] | outcome [12] | outcome [13] | Potency [14]

CCOc1ccc(Cc2nccc3cc(OCC)c(OCC)cc23)cc1OCC
inactive: Potency [1] | Potency [3] | fluorescence, relative to Rose Bengal [5] 0.4% [at 18.6 µM] | fluorescence, % of fluorescein control [6] 0.127% [at 18.6 µM] | fluorescence, % of triamterene [7] -0.0249% [at 18.6 µM] | fluorescence, % of fluorescent control [8] 0.0124% [at 18.6 µM] | fluorescence, % of fluorescein [9] -0.066% [at 18.6 µM] | fluorescence, % of fluorescent control [10] 0.019% [at 18.6 µM] | activity change [11] 0.0026% [at 18.6 µM] | fluorescence, % of fluorescent control [12] 0.116% [at 18.6 µM] | fluorescence, % of Rose Bengal [13] 0.0721% [at 18.6 µM] | fluorescence, % of fluorescent control [14] -0.0254% [at 18.6 µM] | fluorescence, % of fluorescein control [15] 0.0297% [at 18.6 µM] | fluorescence, % of fluorescent control [16] -0.0004% [at 18.6 µM] | Potency [17]

CC1(C)O[C@@H]2C[C@H]3[C@@H]4C[C@H](F)C5=CC(=O)C=C[C@]5(C)[C@H]4[C@@H](O)C[C@]3(C)[C@]2(C(=O)CO)O1
active: Potency [17] 1.29 µM [inconclusive]
inactive: Potency [1] | Potency [2] | Potency [3] | fluorescence, relative to Rose Bengal [5] 0.174% [at 18.6 µM] | fluorescence, % of fluorescein control [6] -0.107% [at 18.6 µM] | fluorescence, % of fluorescent control [8] -0.713% [at 18.6 µM] | fluorescence, % of fluorescein [9] -0.126% [at 18.6 µM] | fluorescence, % of fluorescent control [10] -0.131% [at 18.6 µM] | activity change [11] -0.178% [at 18.6 µM] | fluorescence, % of fluorescent control [12] -0.673% [at 18.6 µM] | fluorescence, % of Rose Bengal [13] -0.32% [at 18.6 µM] | fluorescence, % of fluorescent control [14] -0.0967% [at 18.6 µM] | fluorescence, % of fluorescein control [15] -0.129% [at 18.6 µM] | fluorescence, % of fluorescent control [16] -0.0461% [at 18.6 µM]

Cc1cc(O)ccc1O
inactive: Potency [2] | Potency [3] | Potency [4] | outcome [5] | outcome [6] | Potency [7] | outcome [8] | outcome [9] | Potency [10] | outcome [11] | outcome [12] | outcome [13] | Potency [14] | outcome [15] | Potency [16]

O=C(O)c1cccc(-c2noc(-c3ccccc3F)n2)c1
inactive: Potency [2] | Potency [4] | outcome [5] | outcome [6] | outcome [8] | outcome [9] | Potency [10] | outcome [11] | outcome [12] | Potency [14] | outcome [15] | Potency [16] | Potency [17]
active: Potency [1] 29.8 µM

CN1CC(=O)N2[C@H](c3ccc4c(c3)OCO4)c3[nH]c4ccccc4c3C[C@@H]2C1=O
inactive: Potency [18] | Potency [2] | Potency [3] | outcome [5] | outcome [6] | Potency [7] | outcome [8] | outcome [9] | Potency [10] | outcome [11] | outcome [12] | outcome [13] | Potency [14] | Potency [16] | Potency [17] | Potency [19]

CCCCC(CC)CN (stereo unspecified)
inactive: Potency [1] | Potency [2] | outcome [5] | outcome [6] | outcome [8] | outcome [9] | Potency [10] | outcome [11] | outcome [12] | outcome [13] | Potency [14] | outcome [15] | Potency [16] | Potency [17]

CC(=O)Oc1ccc([N+](=O)[O-])cc1CCl
active: Potency [4] 54.5 µM
inactive: Potency [1] | Potency [3] | outcome [5] | outcome [6] | Potency [7] | outcome [8] | outcome [9] | Potency [10] | outcome [11] | outcome [12] | outcome [13] | Potency [14] | outcome [15] | Potency [16]

O=C1Cc2ccccc2N1c1c(Cl)cccc1Cl
inactive: Potency [18] | Potency [2] | outcome [5] | outcome [6] | outcome [8] | outcome [9] | Potency [10] | outcome [11] | outcome [12] | outcome [13] | Potency [14] | outcome [15]

CC(=O)NC1(c2cccc(F)c2)CCN(CC[C@@]2(c3ccc(Cl)c(Cl)c3)CN(c3ccccc3)C(=O)CO2)CC1
inactive: Potency [3] | outcome [5] | outcome [6] | Potency [7] | outcome [8] | outcome [9] | Potency [10] | outcome [11] | outcome [12] | outcome [13] | Potency [14] | outcome [15] | Potency [16]

CCCCCCCCOc1ccc(C(=O)O)cc1
inactive: Potency [3] | outcome [5] | outcome [6] | Potency [7] | outcome [8] | outcome [9] | Potency [10] | outcome [11] | outcome [12] | outcome [13] | Potency [14] | outcome [15] | Potency [16] | Potency [17]

O=c1cc(-c2ccccc2)oc2ccc3ccccc3c12
active: Potency [18] 0.077 µM | Potency [3] 24.3 µM | Potency [4] 8.63 µM
inactive: outcome [5] | outcome [6] | Potency [7] | outcome [8] | outcome [9] | Potency [10] | outcome [11] | outcome [12] | outcome [13] | Potency [14] | outcome [15]

O=C(/C=C/c1ccccc1)OCCc1ccccc1
inactive: Potency [1] | Potency [3] | outcome [5] | outcome [6] | Potency [7] | outcome [8] | outcome [9] | Potency [10] | outcome [11] | outcome [12] | outcome [13] | Potency [14] | outcome [15] | Potency [16] | Potency [17]
